Data published in PubChem BioAssay (Tox21).
Records with an inconclusive call do not appear. Active and inactive are the calls of the source. Calls follow the shape of the dose curve; as a rule, active = well fitted curve in the direction sought with a large enough effect in the repeat runs; inconclusive = weak or mixed curves; inactive = no such curve, though single readings can be large; an effect the other way counts as inactive or inconclusive.

Key:
[1] = A CellTox Green Cytotoxicity Assay to monitor cytotoxicity in HepG2 cells - 16 hour (AID 1224876); also: nearly all actives have a fitted effect of over 45% in size
Outline: (§1)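 Nonlytic assay: viable cells exclude the dye, so fluorescence scales with cell death. HepG2 at 600 cells/well, compounds added after 5 h, signal read across 40 h.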

[2] = qHTS RealTime-Glo MT Cell Viability Assay in HepG2 cells - 32 hour (AID 1224877); also: nearly all actives have a fitted effect of over 55% in size
Outline: (§2)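 Cells + NanoLuc/prosubstrate dispensed (600 cells/well) → 5 h at 37 C/5% CO2 → compounds in DMSO transferred → 40 h incubation at 37 C, luminescence read at 0, 8, 16, 24, 32, 40 h.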

[3] = A CellTox Green Cytotoxicity Assay to monitor cytotoxicity in HepG2 cells - 24 hour (AID 1224878); also: nearly all actives have a fitted effect of over 45% in size; also: potency is read from the fitted curve at half-maximal effect
Outline: as §1

[4] = A CellTox Green Cytotoxicity Assay to monitor cytotoxicity in HepG2 cells - 40 hour (AID 1224879); also: nearly all actives have a fitted effect of over 40% in size; also: potency is read from the fitted curve at half-maximal effect
Outline: as §1

[5] = qHTS RealTime-Glo MT Cell Viability Assay in HEK293 cells - 0 hour (AID 1224880); also: top concentration of the series differs between compounds; nearly all actives have a fitted effect of over 45% in size
Outline: (§3)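 Tox21 screen in HEK293 using RealTime-Glo MT chemistry, with cells and reagent co-dispensed. Luminescence proportional to viable cell number was captured at intervals during 40 h compound exposure at 37 C.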

[6] = A CellTox Green Cytotoxicity Assay to monitor cytotoxicity in HEK293 cells - 32 hour (AID 1224881); also: nearly all actives have a fitted effect of over 40% in size; also: potency is read from the fitted curve at half-maximal effect
Outline: (§4)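 Seeding of HEK293 cells together with cytotoxicity dye preceded a 5 h incubation at 37 C/5% CO2. Test compounds in DMSO were then added and fluorescence monitored across 40 h.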

[7] = A CellTox Green Cytotoxicity Assay to monitor cytotoxicity in HepG2 cells - 0 hour (AID 1224882); also: nearly all actives have a fitted effect of over 35% in size; also: potency is read from the fitted curve at half-maximal effect
Outline: as §1

[8] = A CellTox Green Cytotoxicity Assay to monitor cytotoxicity in HepG2 cells - 32 hour (AID 1224883); also: nearly all actives have a fitted effect of over 50% in size; also: potency is read from the fitted curve at half-maximal effect
Outline: as §1

[9] = A CellTox Green Cytotoxicity Assay to monitor cytotoxicity in HEK293 cells - 8 hour (AID 1224884); also: nearly all actives have a fitted effect of over 35% in size; also: potency is read from the fitted curve at half-maximal effect
Outline: as §4

[10] = qHTS RealTime-Glo MT Cell Viability Assay in HepG2 cells - 16 hour (AID 1224885); also: nearly all actives have a fitted effect of over 50% in size
Outline: as §2

[11] = qHTS RealTime-Glo MT Cell Viability Assay in HEK293 cells - 24 hour (AID 1224886); also: nearly all actives have a fitted effect of over 50% in size; also: potency is read from the fitted curve at half-maximal effect; as to activity change, negative = cytotoxicity: top concentration of the series differs between compounds
Outline: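 Tox21 10K qHTS, HEK293, 600 cells/well, RealTime-Glo reagent co-dispensed with cells; 5 h preincubation, compound by pintool, 37 C, luminescence at 0–40 h.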

[12] = qHTS RealTime-Glo MT Cell Viability Assay in HEK293 cells - 8 hour (AID 1224887); also: nearly all actives have a fitted effect of over 50% in size; also: potency is read from the fitted curve at half-maximal effect; as to activity change, negative = cytotoxicity: top concentration of the series differs between compounds
Outline: as §3

[13] = A CellTox Green Cytotoxicity Assay to monitor cytotoxicity in HEK293 cells - 16 hour (AID 1224888); also: nearly all actives have a fitted effect of over 35% in size; also: potency is read from the fitted curve at half-maximal effect
Outline: as §4

[14] = qHTS RealTime-Glo MT Cell Viability Assay in HepG2 cells - 0 hour (AID 1224889); also: nearly all actives have a fitted effect of over 50% in size
Outline: as §2

[15] = A CellTox Green Cytotoxicity Assay to monitor cytotoxicity in HepG2 cells - 8 hour (AID 1224890); also: nearly all actives have a fitted effect of over 45% in size; also: potency is read from the fitted curve at half-maximal effect
Outline: as §1

[16] = qHTS assay to identify small molecule antagonists of the estrogen receptor alpha (ER-alpha) signaling pathway using the BG1 cell line in the presence of 0.1 nM 17-beta-estradiol - cell viability counter screen (AID 1259241); also: nearly all actives have a fitted effect of over 40% in size
Outline: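 Live-cell protease activity (CellTiter-Fluor fluorescence, 30 min) was read in the same wells after VM7Luc4E2 cells had been exposed to compounds with 0.1 nM 17beta-estradiol for 22 hr at 37C.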

[17] = qHTS assay to identify small molecule antagonists of the androgen receptor (AR) signaling pathway using the MDA cell line in the presence of 0.5 nM R1881 - cell viability counter screen (AID 1259242); also: nearly all actives have a fitted effect of over 45% in size; also: potency is read from the fitted curve at half-maximal effect
Outline: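 R1881 at 0.5 nM final stimulated MDA-kb2 cells during 16 hr compound treatment at 37C. Cytotoxicity read: CellTiter-Fluor fluorescence after 30 min.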

[18] = molecular target: Androgen receptor (Homo sapiens) (UniProt P10275); assay: qHTS assay to identify small molecule antagonists of the androgen receptor (AR) signaling pathway using the MDA cell line in the presence of 0.5 nM R1881 (AID 1259243); also: nearly all actives have a fitted effect of over 50% in size
Outline: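 We exposed MDA-kb2 cells to compounds under 0.5 nM R1881 stimulation for 16 hr at 37C and quantified MMTV-driven luciferase by luminescence.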

[19] = molecular target: Estrogen receptor (Homo sapiens) (UniProt P03372); assay: qHTS assay to identify small molecule antagonists of the estrogen receptor alpha (ER-alpha) signaling pathway using the BG1 cell line in the presence of 0.1 nM 17-beta-estradiol (AID 1259244); also: nearly all actives have a fitted effect of over 50% in size; also: potency is read from the fitted curve at half-maximal effect
Outline: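 VM7Luc4E2; 4xERE-luciferase; 0.1 nM E2 final; 22 h co-incubation, 37C; ONE-Glo luminescence after 30 min at room temperature.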

[20] = A CellTox Green Cytotoxicity Assay to monitor cytotoxicity in HEK293 cells - 24 hour (AID 1224875); also: nearly all actives have a fitted effect of over 45% in size; also: potency is read from the fitted curve at half-maximal effect; as to activity change: series mostly up to about 77 µM
Outline: as §4
% is scaled to controls: 0 for no effect and ±100 for the full control effect.

Estrogen receptor (Homo sapiens), sequence (P03372 whole entry, looked up): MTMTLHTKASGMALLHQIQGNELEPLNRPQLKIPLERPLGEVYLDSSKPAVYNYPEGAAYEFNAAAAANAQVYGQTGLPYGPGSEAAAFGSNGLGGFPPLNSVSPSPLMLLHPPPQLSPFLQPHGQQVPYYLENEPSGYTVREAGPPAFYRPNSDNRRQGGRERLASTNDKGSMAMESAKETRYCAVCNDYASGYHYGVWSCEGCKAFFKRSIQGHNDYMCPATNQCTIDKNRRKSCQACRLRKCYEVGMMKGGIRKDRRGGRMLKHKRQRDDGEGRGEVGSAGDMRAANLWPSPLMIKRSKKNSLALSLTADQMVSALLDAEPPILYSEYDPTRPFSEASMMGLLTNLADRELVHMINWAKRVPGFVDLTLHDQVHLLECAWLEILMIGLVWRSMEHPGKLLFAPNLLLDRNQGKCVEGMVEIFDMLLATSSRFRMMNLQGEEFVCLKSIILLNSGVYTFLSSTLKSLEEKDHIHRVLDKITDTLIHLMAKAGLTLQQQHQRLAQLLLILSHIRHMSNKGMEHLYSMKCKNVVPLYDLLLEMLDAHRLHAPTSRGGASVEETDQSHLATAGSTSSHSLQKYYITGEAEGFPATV
Androgen receptor (Homo sapiens), sequence (P10275 whole entry, looked up): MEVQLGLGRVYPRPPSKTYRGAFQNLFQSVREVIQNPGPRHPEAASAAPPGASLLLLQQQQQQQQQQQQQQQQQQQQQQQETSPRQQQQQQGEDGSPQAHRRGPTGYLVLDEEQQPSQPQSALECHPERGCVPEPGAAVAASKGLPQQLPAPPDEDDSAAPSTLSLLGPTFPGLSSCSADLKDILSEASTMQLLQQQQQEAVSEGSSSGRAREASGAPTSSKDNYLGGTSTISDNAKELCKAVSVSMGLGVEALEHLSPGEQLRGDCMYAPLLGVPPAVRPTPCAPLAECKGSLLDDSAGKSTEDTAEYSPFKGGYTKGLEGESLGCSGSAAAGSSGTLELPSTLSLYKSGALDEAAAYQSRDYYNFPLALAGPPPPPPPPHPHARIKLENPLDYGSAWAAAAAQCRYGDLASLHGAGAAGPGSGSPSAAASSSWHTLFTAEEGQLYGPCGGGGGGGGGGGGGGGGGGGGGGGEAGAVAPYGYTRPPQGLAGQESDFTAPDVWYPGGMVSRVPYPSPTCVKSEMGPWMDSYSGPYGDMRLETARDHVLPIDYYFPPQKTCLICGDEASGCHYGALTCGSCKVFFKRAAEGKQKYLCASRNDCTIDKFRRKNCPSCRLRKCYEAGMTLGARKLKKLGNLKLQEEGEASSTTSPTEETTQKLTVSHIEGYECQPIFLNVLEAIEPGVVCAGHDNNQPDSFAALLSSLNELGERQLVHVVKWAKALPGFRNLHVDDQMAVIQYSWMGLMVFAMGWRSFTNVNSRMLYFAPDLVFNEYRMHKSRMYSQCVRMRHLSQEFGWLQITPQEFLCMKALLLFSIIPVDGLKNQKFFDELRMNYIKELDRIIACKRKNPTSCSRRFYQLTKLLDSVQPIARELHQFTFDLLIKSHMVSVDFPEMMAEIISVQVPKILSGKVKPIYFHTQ

O=c1cc[nH]cc1
inactive: Potency [1] | Potency [2] | Potency [3] | Potency [4] | Potency [5] | Potency [6] | Potency [7] | Potency [8] | Potency [9] | Potency [10] | Potency [11] | Potency [12] | Potency [13] | Potency [14] | Potency [15] | Potency [16] | Potency [17] | Potency [18] | Potency [19]

c1ccc(C[P+](c2ccccc2)(c2ccccc2)c2ccccc2)cc1
inactive: Potency [20] | Potency [5] | Potency [7] | Potency [9] | Potency [10] | Potency [13] | Potency [14] | Potency [15]
active: Potency [8] 21.9 µM | Potency [11] 1.74 µM | Potency [17] 10.9 µM | Potency [19] 1.22 µM

Cc1ccc(C=O)cc1
inactive: Potency [1] | Potency [2] | Potency [3] | Potency [4] | Potency [5] | Potency [6] | Potency [7] | Potency [8] | Potency [9] | Potency [10] | Potency [11] | Potency [12] | Potency [13] | Potency [15] | Potency [16] | Potency [17] | Potency [19]

CC(C)=CCC[C@H](C)CC=O
inactive: Potency [1] | Potency [2] | Potency [3] | Potency [4] | Potency [5] | Potency [7] | Potency [8] | Potency [9] | Potency [10] | Potency [11] | Potency [12] | Potency [14] | Potency [15] | Potency [17]

CC(O)(c1ccc(Cl)cc1)c1ccc(Cl)cc1
inactive: Potency [5] | Potency [7] | Potency [14]
active: Potency [20] 49 µM | Potency [3] 49 µM | Potency [6] 49 µM | Potency [8] 49 µM | Potency [11] 24.5 µM | Potency [12] 34.7 µM | Potency [15] 54.9 µM

C=C[Si](C)(C)Cl
inactive: cytotoxicity increase [1] -13.5% [at 6.97 µM] | activity change, negative = cytotoxic [2] 9.18% [at 6.97 µM] | cytotoxicity [3] -14.5% [at 6.97 µM] | cytotoxicity increase [4] -18.2% [at 6.97 µM] | cytotoxicity increase [6] -7.47% [at 6.97 µM] | cytotoxicity [7] -6.72% [at 6.97 µM] | cytotoxicity increase [8] -16.4% [at 6.97 µM] | cytotoxicity increase [9] -2.48% [at 6.97 µM] | activity change, negative = cytotoxic [10] -9.49% [at 6.97 µM] | activity change, negative = cytotoxicity [11] -3.65% [at 6.97 µM] | activity change, negative = cytotoxicity [12] -4.42% [at 6.97 µM] | activity change [13] -2.03% [at 6.97 µM, stronger effect = higher value] | activity change, negative = cytotoxicity [14] -16.4% [at 6.97 µM] | cytotoxicity increase [15] -7.78% [at 6.97 µM] | activity change, negative = cytotoxicity [16] -11.6% [at 8.39 µM]

COc1cc([C@@H]2c3cc4c(cc3[C@@H](O[C@@H]3O[C@@H]5CO[C@@H](C)O[C@H]5[C@H](O)[C@H]3O)[C@H]3COC(=O)[C@H]23)OCO4)cc(OC)c1O
inactive: Potency [20] | Potency [6] | Potency [7] | Potency [9] | Potency [10] | Potency [12] | Potency [14] | Potency [15] | Potency [16] | Potency [17]
active: Potency [3] 48.4 µM | Potency [4] 48.4 µM | Potency [8] 48.4 µM | Potency [11] 1.08 µM

CN(C/C=C/c1ccccc1)Cc1cccc2ccccc12
active: Potency [20] 19 µM | Potency [3] 23.9 µM | Potency [4] 21.3 µM | Potency [6] 19 µM | Potency [7] 19 µM | Potency [8] 23.9 µM | Potency [9] 19 µM | Potency [13] 19 µM | Potency [15] 23.9 µM
inactive: Potency [12] | Potency [14] | Potency [17] | Potency [19]
